Results taken from PubChem BioAssay AID1851 (National Center for Advancing Translational Sciences (NCATS), 2009).
Where “and” joins values, the source holds several entries; their conditions need not be identical. Identical values can stand only once. Hit rate of the full screen: of about 16,000 compounds, about 2,600 (16%) were called active. Another 20% or so got no clear call; they are omitted. A selection follows. Unmarked numbers belong to inactive results. Calls come from the whole dose curve; as a rule, active = well fitted curve in the direction sought with a large enough effect; inconclusive = small, poorly fitted or top-dose-only effect, or effect the other way; inactive = no such curve, though single readings can be large or run the other way.

Molecular target: Cytochrome P450 2D6 (Homo sapiens) (UniProt P10635)
Sequence (P10635 whole entry, looked up): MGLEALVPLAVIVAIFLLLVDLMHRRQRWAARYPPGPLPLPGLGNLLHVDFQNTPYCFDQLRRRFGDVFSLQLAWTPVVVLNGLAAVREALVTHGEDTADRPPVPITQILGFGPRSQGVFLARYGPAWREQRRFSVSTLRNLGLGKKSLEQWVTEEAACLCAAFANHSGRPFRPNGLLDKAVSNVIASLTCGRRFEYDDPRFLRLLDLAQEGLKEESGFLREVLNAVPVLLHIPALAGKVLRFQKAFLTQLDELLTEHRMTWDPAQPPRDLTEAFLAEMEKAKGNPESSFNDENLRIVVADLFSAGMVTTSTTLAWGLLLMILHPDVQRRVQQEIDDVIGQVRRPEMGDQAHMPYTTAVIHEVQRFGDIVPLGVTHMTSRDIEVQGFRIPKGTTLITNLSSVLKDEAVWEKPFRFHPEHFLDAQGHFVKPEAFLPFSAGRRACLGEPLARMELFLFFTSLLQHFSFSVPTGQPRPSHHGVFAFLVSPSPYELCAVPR
Experiment: Cytochrome panel assay with activity outcomes
Settings: recombinant CYP, pro-luciferin dealkylation, luminescence, p450-cyp2d6; series mostly up to 57.1 µM; activity, negative = inhibition: at the top concentration
% is set by controls: 0 for no effect and ±100 for the full control effect.

Row | Structure (SMILES) | activity, negative = inhibition | AC50
1 | CC(C)CO/N=C1/C[C@@H](O)[C@@H](O)[C@@H]2[C@@H]3C(=O)N([C@@H](C)c4ccccc4)C(=O)[C@H]3CC[C@H]12 | -7.99% [at 11.4 µM] | 
2 | c1cncc(CNc2ncncc2-c2cccnc2)c1 | -11.4% | 
3 | Cc1ccc(-c2noc(-c3cc4ccccc4oc3=O)n2)cc1 | -11.3% | 
4 | CC(C)(C)Cn1nc(-c2ccc(Cl)cc2)c2c(N)ncnc21 | 11.5% | 
5 | Nc1ncnc2c1ncn2[C@H]1O[C@@H](C(=O)O)[C@@H](O)[C@H]1O | 2.66% [at 11.4 µM] | 
6 | CC1(C)CC(O)CC(C)(C)N1CC(O)COCCOc1ccc(Br)cc1 (configuration not stated) |  | 14.1 µM (active)
7 | COc1ccc(C(Cl)=C(c2ccc(OC)cc2)c2ccc(OC)cc2)cc1 | -1.8% [at 25.6 µM] | 
8 | COc1ccc(CN(CCN(C)C)c2ccccn2)cc1 |  | 501 nM (active) and 126 nM (active) and 100 nM (active)
9 | Cc1cc(C)cc(N(C(=O)C2CCCC2)C2C=CS(=O)(=O)C2)c1 (configuration not stated) | -12.9% | 
10 | COC(=O)N1CCC2(CCN(C(=O)Nc3cccc(F)c3)CC2)CC1 |  | 10 µM (active)
11 | COc1ccc(-n2c(=O)c(C)nc3cnc(OC)nc32)cc1 | 6.93% | 
12 | CCc1c(C)c(C#N)c2nc3ccccc3n2c1Nc1c(C)n(C)n(-c2ccccc2)c1=O | -27.3% | 
13 | CCCCNC(=O)C1CC(=O)N(CCC(C)C)C1 (configuration not stated) | 0.785% | 
14 | CCn1cc(C(=O)O)c(=O)c2cnc(N3CCNCC3)nc21 | 9.12% [at 25.6 µM] | 
15 | CCOC(=O)c1ccc(NC(=O)C2(c3ccc(OC)cc3)CCOCC2)cc1 | -27.2% | 
16 | COc1cccc(CNC(=O)C2CCN(S(=O)(=O)N3CCCCC3)CC2)c1 | -15.4% | 
17 | COc1ccc(-n2c(=O)cnc3cnc(OC)nc32)cc1 | 1.51% | 
18 | Cc1ccc(NC2c3ncccc3C(=O)N2Cc2ccc(F)cc2)cc1 (configuration not stated) | -10.5% | 
19 | Cc1nc(Cl)c(C#N)cc1-c1ccccc1 | -1.78% | 
20 | CNS(=O)(=O)c1ccccc1C(=N)c1ccccc1 | 19.2% [at 11.4 µM] | 
21 | O=C(Nc1ccc(C(=O)Nc2ccc(C(=O)Nc3ccc(S(=O)(=O)O)c4cc(S(=O)(=O)O)cc(S(=O)(=O)O)c34)cc2)cc1)Nc1ccc(C(=O)Nc2ccc(C(=O)Nc3ccc(S(=O)(=O)O)c4cc(S(=O)(=O)O)cc(S(=O)(=O)O)c34)cc2)cc1 | 6.42% | 

Row | Structure (SMILES) | activity, negative = inhibition | AC50
22 | COc1ccc(NC(=O)c2cc(-c3cccnc3)nc3ccc(C)cc23)cc1OC | 8.76% | 
23 | Cc1noc(C)c1-c1cncnc1NC1CC1 | -5.38% | 
24 | CCn1ccc(C(=O)NC2C(=O)N3C(C(=O)O)=C(C)CSC23)n1 (configuration not stated) | 17% | 
25 | Cc1cccc(-n2cccc2)c1C#N | 4.73% | 
26 | Cn1c(OCc2ccc3c(c2)OCO3)nc2c1c(=O)n(Cc1ccc(Cl)c(Cl)c1)c(=O)n2C |  | 5.01 µM (active)
27 | CCc1cc2c(nc1CC)CCN(CC/C(C)=N/O[C@@H]1O[C@H](COC(C)=O)[C@H](OC(C)=O)[C@H](OC(C)=O)[C@H]1OC(C)=O)C2 |  | 3.98 µM (active)
28 | COc1ccccc1NC(=O)c1cnc2n(c1=O)CCS2 | -6.14% | 
29 | O=C(O)[C@@H](Cc1c[nH]c2ccccc12)C(=O)NO | 4.35% [at 11.4 µM] | 
30 | Cc1nc2ncnn2c(C)c1CCC(=O)NCCC1=CCCCC1 |  | inactive
31 | CCOC(=O)C1CCCN(c2ncnc3c2cnn3-c2cccc(C)c2)C1 (configuration not stated) | -19.6% | 
32 | CCOc1ccc(-n2ccnc2SCC(=O)Nc2nnc(CC)s2)cc1 | -2.1% | 
33 | COCCn1c(=O)cnc2cnc(Oc3ccccc3)nc21 | -2.69% | 
34 | COc1cnc(NS(=O)(=O)c2ccc(N)cc2)nc1 | 5.47% [at 25.6 µM] | 
35 | C[C@H](CN(C)C)C(=O)c1ccccc1C(=O)O | 9.39% [at 11.4 µM] | 
36 | CCCCCOC(=O)c1c(N)n(CCOC)c2nc3ccccc3nc12 |  | 25.1 µM (active)
37 | COc1ccc(N2CCN(S(=O)(=O)c3ccc4c(c3)CCCC4)CC2)c([N+](=O)[O-])c1 | -12.9% | 
38 | Nc1nc(Nc2ccccc2)nc2c1ncn2[C@@H]1O[C@@H](CO)[C@H](O)[C@@H]1O | 10.4% | 
39 | O=[N+]([O-])c1ccc(N2CCCC2)cc1N1CCCC1 | -17.6% | 
40 | Cc1ccc(C)c(OCCCC(C)(C)C(=O)O)c1 | 1.86% [at 25.6 µM] | 
41 | O=S(=O)(C[C@H](O)C(Cl)(Cl)Cl)NNc1ccccc1 | 17.4% [at 11.4 µM] | 
42 | O=C(c1ccc2c(c1)N(Cc1ccccc1)C(=O)CS2)N1CCOCC1 | -12.1% | 

Row | Structure (SMILES) | activity, negative = inhibition | AC50
43 | COc1ccc(C)cc1NC(=O)c1cc2cc3ccc(C)cc3nc2o1 | 7.98% | 
44 | c1ccc(-c2nc(CSc3n[nH]c(-c4cccs4)n3)cs2)cc1 |  | 1.12 µM (active)
45 | COc1ccccc1-c1cc(Nc2ccn[nH]2)ncn1 | -4.03% | 
46 | CC(C)CC(=O)Nc1ccccc1-c1nnn(CC(=O)N2CCc3ccccc3C2)n1 | -23.8% | 
47 | COC(=O)C/C=C\[C@@H](C)[C@@H](/C=N\OC[C@@H]1O[C@H](c2ccccc2)C=C[C@@H]1Oc1ccc(OC)cc1)OC | -17.7% [at 11.4 µM] | 
48 | O=C(O)/C=C\C(=O)Nc1ccccn1 | 7.8% [at 11.4 µM] | 
49 | COCC(=O)Nc1ccc(-c2cn3cccnc3n2)cc1 | 23.5% | 
50 | CCOC(=O)N1CCC(NS(=O)(=O)c2ccc3c(c2)C(C)(C)C(=O)N3C)CC1 | 27.5% | 
51 | COc1ccc(CCNC(=O)Cn2c(=O)oc3ccccc32)cc1OC | -18.7% | 
52 | COc1ccc(NC(=O)COc2ccc(CNCCCN3CCOCC3)cc2OC)cc1 | -25.3% | 
53 | Cc1c2c(nc3ccccc13)-c1cccc(=O)n1C2 | -5.55% | 
54 | O=C(O)c1c[nH]c2c(ccc3[nH]cc(C(=O)O)c(=O)c32)c1=O | -3.58% [at 11.4 µM] | 
55 | CCOC(=O)CSc1nnc(CNC(=O)c2ccc(OC)cc2)n1C1CCCCC1 | 19.4% | 
56 | COC(=O)[C@@]1(Cc2ccc(F)cc2)[C@H]2c3cc(C(=O)N4CCCC4)n(CCc4ccc(O)c(O)c4)c3C[C@H]2CN1C(=O)c1ccccc1 |  | 12.6 µM (active)
57 | O=C1C=CC(=Nc2cccc3c(N=C4C=CC(=O)O4)cccc23)O1 | 3.55% [at 11.4 µM] | 
58 | Cc1ccccc1S(=O)(=O)c1c(C)cc(-c2ccccc2)[nH]c1=O | -6.01% | 
59 | CCOC(=O)N1CCN(C(=O)c2ccc(Cl)c(S(=O)(=O)N3CCOCC3)c2)CC1 | -1.98% | 
60 | Cn1c(=O)c2c(nc(N/N=C\c3ccccc3C(=O)O)n2C)n(C)c1=O | 5.12% [at 11.4 µM] | 
61 | CCOC(=O)N1CCN(S(=O)(=O)Cc2ccccc2)CC1 | -6.68% | 
62 | CCN1C(=O)C2(SC(NC(C)=O)=NN2C(C)=O)c2cc(C)ccc21 (configuration not stated) | 12.7% | 
